# High-throughput results deposited in PubChem by National Center for Advancing Translational Sciences (NCATS).
# Lassa entry inh = Lassa virus entry inhibition | 300,000 tested, 1.2% active | Potency, µM (highest dose often 37.9 µM), for the others: at the top dose activity change, negative = inhibition, hits mostly inhibitors | Lassa virus pseudotype entry inhibition, cell reporter | AID 540256; calls by dose curve; tested in HEK293 cells; further: nearly all actives have a fitted effect of over 50% in size
# VACV mCherry inh = vaccinia inhibition (mCherry reporter); Vaccinia virus mCherry reporter infection, fluorescence; Potency, µM (titrated, usually from 36.5 µM), inactives show top-dose activity change, negative = inhibition, hits mostly inhibitors; 310,000 tested, 0.63% active; calls by dose curve; tested in A549 cells; further: nearly all actives have a fitted effect of over 35% in size
# FMDV inh = antivirals against foot and mouth disease virus; FMDV antiviral cell-based qHTS; Potency, µM (top dose mostly 57.9 µM), inactives show top-dose activity change, negative = inhibition, most hits filed as inhibitors; 410,000 tested, 1.2% active; calls by dose curve; tested in HEK293T cells; further: read-out not given here; nearly all actives have a fitted effect of over 45% in size
# HCV inh = HCV inhibition. Huh7.5.1 HCVcc-Cre infection, luciferase reporter, 44 h. Potency, µM (top dose mostly 41.8 µM), without a hit: top-dose activity change, negative = inhibition, usual class: inhibitors. 340,000 tested, 3.4% active; active means well fitted inhibition curve with a large enough effect; inconclusive means small, poorly fitted or top-dose-only effect, or another doubt; inactive means no such curve, though single readings can be large or run the other way
#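 Infectious HCVcc-Cre (~0.5 moi) was added to cells just after compound, with cells seeded 4 h earlier at 1,000 per well. Luciferase activity after 44 h culture reported infection; substrate was incubated 15 min at room temperature before reading.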
# Marburg entry inh = blocks Marburg virus binding to or entry into cells; AID 540276; Potency, µM (top dose mostly 37.8 µM), inactives show top-dose activity change, negative = inhibition, hits mostly inhibitors; 300,000 tested, 1.8% active; Marburg virus pseudotyped entry inhibition, cell reporter; calls by dose curve; tested in HEK293 cells
# Vaccinia Venus = vaccinia inhibition (Venus reporter). Vaccinia virus Venus reporter expression, fluorescence. Potency, µM (titrated, usually from 36.5 µM), for inactives: top-dose activity change, negative = inhibition, actives largely listed as inhibitors. 330,000 tested, 0.46% active. AID 720580; calls by dose curve; tested in A549 cells; further: nearly all actives have a fitted effect of over 30% in size
# * hit, by the source's call; i = inactive; ? = inconclusive; . = no result shown; [ ] = remark or other dose. Rows were chosen to be rich in hits. Some 5.3% of all compounds tested hit in one or more screens of this group. On the % scale 0 is the no-effect control and ±100 the full control effect; potency means the concentration at half of the fitted maximal effect.
SMILES,Lassa entry inh,VACV mCherry inh,FMDV inh,HCV inh,Marburg entry inh,Vaccinia Venus
C=C1C(=O)[C@]23C[C@H]1CCC2[C@@]1(C)C(C[C@@H]3O)[C@](C)(C(=O)O)C[C@H](O)[C@@H]1O (some centres undefined),.,13%,-11%,.,.,1%
CO[C@H]1[C@H](NC(=O)C(C)C)c2ccccc2C12CCN(Cc1c(C)nn(C)c1Cl)CC2,.,-8%,9%,.,.,2%
CCN(Cc1ccncc1)C(=O)CCc1nnc(CCc2ccc(OC)cc2)o1,0%[46.1 µM],-7%,-4%,-14%,-11%[46.1 µM],-17%
O=C(NCc1ccccc1CN1CCCC1)c1ccc(Cl)c(S(=O)(=O)N2CCCC2)c1,-17%,-10%,4%,13µM*,?,-23%
OC(CC#CCN1CCCC1)(c1ccccc1)c1ccccc1,-28%,-14%,-10%,6%,10µM*,-15%
Cc1cc(C)c(Nc2cc(S(=O)(=O)O)c(N)c3c2C(=O)c2ccccc2C3=O)c(C)c1,-23%,-25%,8.9µM*,13%,-21%,?
COc1cc(N)c(Cl)cc1C(=O)OCC(=O)NCC1CCCCC1,-29%[46.1 µM],-14%,-18%,10µM*,?,-16%
COc1cc(=O)n2c(c1C(=O)N(C)Cc1nccs1)CCN(Cc1cc3ccccc3s1)CC2,.,-4%,-11%,.,.,0%
CC(Oc1cccc(Cl)c1)C(=O)Nc1nc(-c2ccccn2)cs1 (centres undefined),?,11µM*,?,6.3µM*,?,?
O=C(Nc1ccc2c(c1)OCCO2)c1coc2ccccc2c1=O,-6%,?,7.9µM*,13%,-5%,-25%
CCOc1ccc(/C=C2/Sc3ccc(C(=O)N4CCOCC4)cc3N(C)C2=O)cc1OC,?,i,-24%,?,?,-17%
CC(C)(C)c1ccc(-n2ncc3c2CCCC3NC(=O)c2ccncc2)cc1 (centres undefined),-20%,i,?,?,-24%,-22%
CN(C)c1cc(NC(=O)CN2CCCC2)c2ccccc2n1,6%[46.1 µM],7%,-10%,?,10µM*,-2%
O=C(c1cnc2ccc3ccccc3c2c1)c1cc(F)ccc1O,.,?,?,5.6µM*,.,-12%
N/C(Cc1ccc(Cl)cc1)=N\OC(=O)CCc1ccccc1,.,i,-20%,.,.,-19%
Nc1ncc(Br)cc1S(=O)(=O)Nc1cc(C(F)(F)F)cc(C(F)(F)F)c1,14µM*,?,-9%,?,?,?
CC1CCCN(CCCNC(=O)c2ccc(CS(=O)(=O)Cc3cccc(Cl)c3)o2)C1 (centres undefined),.,.,-18%,-6%,.,.
CC(O)/C=C/c1ccc2ccccc2n1 (centres undefined),?,.,-2%,11µM*,?,.
CCOc1cc(C=O)ccc1OCCCN1C(=O)NC(C)(C)C1=O,13%,.,11%,24%,0%,.
O=C(c1cccs1)N1C[C@@H](n2cc(C3CC3)nn2)[C@@H](O)C[C@@H]1c1ccc(Cl)cc1,8%[46.1 µM],.,.,.,.,.
Cc1cc(C)n(-c2ccc(C(=O)Nc3ccc(S(=O)(=O)N(C)C)cc3)cc2)n1,?,-4%,?,?,?,-22%
CCCn1c(/C=C/c2cc[n+](C)cc2)nc2ccccc21,-12%[46.1 µM],i,-4%,-18%,-16%[46.1 µM],-13%
CN(C)c1ccc(/C=C/c2nc3ccccc3s2)cc1Cl,.,-6%,.,.,.,-4%
Cc1cc2nc3ccc(=[N+](C)C)cc-3sc2cc1N,.,.,-8%,3.2µM*,.,.
Clc1ccc2c(Cl)cc[n+](CCC3CCCCC3)c2c1,.,37%,.,.,.,-8%
Cc1ccc(C(=O)c2cn(Cc3cc(C)ccc3C)c3nc(C)ccc3c2=O)cc1,?,-6%,-29%,.,7.1µM*,-18%
Cc1noc(Cn2c(=O)c3ccccc3n(CC(=O)Nc3cc(Cl)ccc3C)c2=O)n1,9%[46.1 µM],-1%,-26%,.,.,3%
